{
  "source": "PubChem BioAssay AID504803",
  "about": "(The Scripps Research Institute Molecular Screening Center, 2011)",
  "note": "Among all 340,000 compounds or so, about 1,700 (0.5%) were called active. Shown is part of a subset that was picked to be rich in actives. Unmarked numbers belong to inactive results. No stated cut-off is given here; in the data, active means inhibition above about 36%; inactive means the rest.",
  "data": [
    {"target": "Serine protease HTRA1 (Homo sapiens) (UniProt Q92743)", "sequence (Q92743 whole entry, looked up)": "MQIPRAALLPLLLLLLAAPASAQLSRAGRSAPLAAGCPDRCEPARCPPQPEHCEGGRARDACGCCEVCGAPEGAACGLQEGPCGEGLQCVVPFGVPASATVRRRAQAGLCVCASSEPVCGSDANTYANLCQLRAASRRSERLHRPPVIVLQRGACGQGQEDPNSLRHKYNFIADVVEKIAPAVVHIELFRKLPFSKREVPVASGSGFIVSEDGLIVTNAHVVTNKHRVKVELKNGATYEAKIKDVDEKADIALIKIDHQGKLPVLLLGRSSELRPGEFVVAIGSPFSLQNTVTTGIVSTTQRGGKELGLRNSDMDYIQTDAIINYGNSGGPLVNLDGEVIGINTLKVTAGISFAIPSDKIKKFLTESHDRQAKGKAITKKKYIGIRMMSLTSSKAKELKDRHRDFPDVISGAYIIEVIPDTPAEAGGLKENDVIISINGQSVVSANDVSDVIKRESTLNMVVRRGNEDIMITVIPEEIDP", "assay": "HTRA1 serine protease inhibitors, primary screen, biochemical, fluorescence polarization, HTS (AID 504803);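 further: 0% = enzyme with DMSO and 100% = wells lacking enzyme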", "conditions": "recombinant HTRA1, FP-rhodamine activity-based probe, at 5.96 µM, hits give high values", "values": [
      {"smiles": "COc1cccc2cc(-c3cc(=O)oc4cc(C)c(O)cc34)oc12", "inhibition": "-8.58%"},
      {"smiles": "O=S(=O)(NCCNS(=O)(=O)c1ccccc1)c1ccccc1", "inhibition": "4.81%"},
      {"smiles": "CNC(=O)c1ccc(CN(C)C(=O)c2cc(C3CC3)nc3c2cnn3C(C)C)cc1", "inhibition": "-4.2%"},
      {"smiles": "CCOC(=O)C[C@H]1c2ccc(C(F)(F)F)cc2S(=O)(=O)N1c1ccccc1", "inhibition": "-13.4%"},
      {"smiles": "COc1ccc(-c2cnc3c(c2)C(=O)N([C@H](C)CO)C[C@@H](C)[C@H](CN(C)Cc2ccccc2)O3)cc1", "inhibition": "-5.18%"},
      {"smiles": "COc1ccc(CN2C(=O)C(CC(=O)NC3CCCCC3)CC(C(=O)N3CCOCC3)=C2C)cc1", "note": "(centres undefined)", "inhibition": "9.07%"},
      {"smiles": "O=C(O)C1=C(C(=O)O)C2CCC1C2", "inhibition": "9.01%"},
      {"smiles": "CCCN(CCC)C(=O)C1c2ccccc2Oc2ccccc21", "inhibition": "38.1% (active)"},
      {"smiles": "CCN1CCN(C(c2cccnc2)c2cc(Cl)c3cccnc3c2O)CC1", "note": "(centres undefined)", "inhibition": "42% (active)"},
      {"smiles": "COCOCCn1cc(CN2CCS(=O)(=O)N(Cc3ccc(-c4ccc(OC)cc4)cc3)C(CC(C)C)C2=O)nn1", "note": "(centres undefined)", "inhibition": "-16.7%"},
      {"smiles": "O=C(CN1CCN(Cc2ccccc2)CC1)NC(c1ccccc1)c1ccccc1", "inhibition": "-2.99%"},
      {"smiles": "Cc1ccc(S(=O)(=O)NCCC(=O)OCC(=O)N(C)c2ccccc2)cc1", "inhibition": "5.9%"},
      {"smiles": "COc1cc(OC)c(C(=O)Nc2ccc(N(C)C)cc2)cc1OC", "inhibition": "5.76%"},
      {"smiles": "Nc1ccc(C(=O)Nc2ccccc2N)cc1", "inhibition": "6.6%"},
      {"smiles": "O=C(OCc1ccccc1)N1CCC2CC1c1ccc(-c3ccc4c(c3)OCO4)cc12", "note": "(centres undefined)", "inhibition": "-25%"},
      {"smiles": "Nc1cccc(OCCCCCOc2cccc(N)c2)c1", "inhibition": "3.94%"},
      {"smiles": "CCOC(=O)CC(NC(=O)C1c2ccccc2Oc2ccccc21)c1ccc(C)cc1", "note": "(centres undefined)", "inhibition": "-3.25%"},
      {"smiles": "C[C@@H]1CN([C@H](C)CO)C(=O)CCCn2nncc2CO[C@@H]1CN(C)S(=O)(=O)c1cccc(C#N)c1", "inhibition": "4.09%"},
      {"smiles": "CC1(c2cccc(N)c2)OCCO1", "inhibition": "4.7%"},
      {"smiles": "COc1ccc(OC)c(Nc2nc(-c3ccc(O)c(O)c3)cs2)c1", "inhibition": "64.3% (active)"},
      {"smiles": "Cc1c(NC(=O)COC(=O)/C=C/c2cccc(F)c2)c(=O)n(-c2ccccc2)n1C", "inhibition": "-0.4%"},
      {"smiles": "O=C1CC(NNc2ccccc2)C(=O)N1c1cccc(Cl)c1", "note": "(centres undefined)", "inhibition": "-8.57%"},
      {"smiles": "COc1cc(C(=O)OCCCN2CCOCC2)cc(OC)c1OC", "inhibition": "-2.46%"},
      {"smiles": "CC(=O)Nc1ccc(S(=O)(=O)N2CCCC2C(=O)O)cc1", "note": "(centres undefined)", "inhibition": "2%"},
      {"smiles": "CSc1ncnc2c1ncn2CCCNCc1cccs1", "inhibition": "3.07%"},
      {"smiles": "Brc1ccccc1C1Nc2cccc3cccc(c23)N1", "inhibition": "59.2% (active)"},
      {"smiles": "CC(C)(C)c1nnc(NC(=O)C2c3ccccc3Oc3ccccc32)s1", "inhibition": "-41.3%"},
      {"smiles": "CCC(C)Cn1c(O)cc2nn(-c3nc4ccccc4s3)c(=O)c-2c1C", "note": "(centres undefined)", "inhibition": "61.1% (active)"},
      {"smiles": "CN(C)c1ccc(N/C=C/C(=O)C(F)(F)F)cc1", "inhibition": "38.7% (active)"},
      {"smiles": "CSC(=S)N/N=C/c1c[nH]c2ccccc12", "inhibition": "48.9% (active)"},
      {"smiles": "CCC(Oc1ccccc1)C(=O)OCC(=O)Nc1c(C)nn(-c2ccccc2)c1C", "note": "(centres undefined)", "inhibition": "-6.47%"},
      {"smiles": "O=[N+]([O-])c1cc(Cl)cc(/C=N/NC(=S)Nc2cc(S(=O)(=O)N3CCOCC3)ccc2Cl)c1O", "inhibition": "45.7% (active)"},
      {"smiles": "COc1ccc(NS(=O)(=O)c2cc(NC(=O)CC(=O)c3ccc([N+](=O)[O-])cc3)ccc2C)cc1", "inhibition": "45.4% (active)"},
      {"smiles": "Cc1ccc(/C=N/NC(=O)Cn2nc(C)c(Br)c2C)o1", "inhibition": "-6.04%"},
      {"smiles": "O[C@H]1C[C@H](c2ccc(Cl)cc2)N(Cc2cccs2)C[C@@H]1n1cc(C2CC2)nn1", "inhibition": "-46%"},
      {"smiles": "COc1ccc(NC(=O)c2cc(=O)[nH]c3ccccc23)cc1S(=O)(=O)N1CCOCC1", "inhibition": "-7.81%"},
      {"smiles": "O=C(C[C@H]1C[C@H]2c3cc(NS(=O)(=O)c4ccc(F)cc4)ccc3O[C@H]2[C@H](CO)O1)NCc1cc(F)ccc1F", "inhibition": "-9.74%"},
      {"smiles": "Cc1cccc(N2CCN(C(=O)c3ccccc3NC(=O)C3CCCCC3C(=O)O)CC2)c1", "note": "(centres undefined)", "inhibition": "2.87%"},
      {"smiles": "COc1ccc(NC(=O)COC(=O)C2COc3ccccc3O2)cc1", "note": "(centres undefined)", "inhibition": "-2.75%"},
      {"smiles": "Oc1ccc(C2Nc3cccc4cccc(c34)N2)cc1", "inhibition": "22.9%"},
      {"smiles": "Nc1nonc1-n1nnc(C(=O)N/N=C/c2c[nH]c3ccccc23)c1-c1ccccc1", "inhibition": "-3.11%"},
      {"smiles": "CN1CCN(c2ccncc2S(=O)(=O)N2CCCC2)CC1", "inhibition": "3.56%"},
      {"smiles": "CN1OC[C@@H]2CN[C@H](c3ccc(-c4ccccc4)cc3)C[C@@H]21", "inhibition": "-1.81%"},
      {"smiles": "Cc1ccc(Nc2nc(-c3ccc(O)cc3O)cs2)nc1", "inhibition": "37.1% (active)"},
      {"smiles": "O=C(C1CCCO1)N1CCN(C(=O)C23CC4CC(CC(C4)C2)C3)CC1", "note": "(centres undefined)", "inhibition": "9.09%"},
      {"smiles": "Cc1cc2cc3n(c2nn1)N=C(Cl)CC3", "inhibition": "3.25%"},
      {"smiles": "O=C1CSC(=S)N1/N=C/c1ccc(O)c([N+](=O)[O-])c1", "inhibition": "13.7%"},
      {"smiles": "O=C(c1cc(S(=O)(=O)N2CCOCC2)ccc1Cl)N1CCOCC1", "inhibition": "2.81%"},
      {"smiles": "Cc1ccc(Nc2ccccc2N)cc1", "inhibition": "47.8% (active)"},
      {"smiles": "NC(=O)NC(=O)C(OC(=O)CCNS(=O)(=O)c1ccccc1)c1ccccc1", "note": "(centres undefined)", "inhibition": "36.7% (active)"},
      {"smiles": "Cc1ccc(Nc2nc(Cl)c(C=O)s2)cc1", "inhibition": "-8.62%"},
      {"smiles": "CCCn1c(N)c(C(=O)CSc2nnc(Cc3cccs3)n2C2CC2)c(=O)[nH]c1=O", "inhibition": "3%"},
      {"smiles": "COc1cccc(OC)c1C(=O)Nc1nnc(C(C)C)s1", "inhibition": "-2.63%"},
      {"smiles": "Cc1cc(C(=O)COC(=O)C2CC2)c(C)n1-c1ccc(F)cc1", "inhibition": "4.47%"},
      {"smiles": "CCCc1cc(-c2n[nH]c(=S)n2Cc2ccccc2)cs1", "inhibition": "-3.06%"},
      {"smiles": "C[C@@H]1CN([C@H](C)CO)C(=O)CCCn2nncc2CO[C@@H]1CN(C)C(=O)OCc1ccccc1", "inhibition": "-3.03%"},
      {"smiles": "C[C@H](CO)N1C[C@H](C)[C@H](CN(C)C(=O)Nc2ccc3c(c2)OCO3)Oc2ncc(Br)cc2C1=O", "inhibition": "-0.29%"},
      {"smiles": "CCN(CC)c1ccc(/C=N/Nc2nc(C)cc(C)n2)c(O)c1", "inhibition": "63.8% (active)"},
      {"smiles": "COc1ccc(OC)c(-c2csc(NC(=O)C3=NNC(=O)CC3)n2)c1", "inhibition": "-2.91%"},
      {"smiles": "CC(OC(=O)c1cccnc1Cl)C(=O)NC1CCCCC1", "note": "(centres undefined)", "inhibition": "2.76%"},
      {"smiles": "O=Nc1c(O)cc(O)c2ccccc12", "inhibition": "42.4% (active)"},
      {"smiles": "COc1ccc(N)cc1NC(=O)CN1CCOCC1", "inhibition": "-3.64%"},
      {"smiles": "COc1ccccc1-c1nc(C(F)(F)F)c(OC)o1", "inhibition": "-5.12%"},
      {"smiles": "C[C@H]1CN([C@@H](C)CO)S(=O)(=O)c2ccc(Br)cc2O[C@H]1CN(C)C(=O)c1cnccn1", "inhibition": "10.3%"},
      {"smiles": "CSc1ncnc2c1ncn2CCCNCc1ccco1", "inhibition": "8.47%"},
      {"smiles": "O=C1OCCC1=COCCCCOC=C1CCOC1=O", "inhibition": "-3.04%"},
      {"smiles": "Cc1ccc(/C=N/NC(=S)NC2CCCCC2)o1", "inhibition": "5.44%"},
      {"smiles": "CC(C)N=C1CCCC1C(=S)SSC(=S)C1CCCC1=NC(C)C", "note": "(centres undefined)", "inhibition": "13.4%"},
      {"smiles": "CC(=O)Nc1ccc(S(=O)(=O)Nc2ccc(N3CCCCC3)cc2)cc1", "inhibition": "52.4% (active)"},
      {"smiles": "CC(C)CC1C(=O)N(Cc2cn(CC3CCCCC3)nn2)CCS(=O)(=O)N1Cc1ccc(-c2ccc(Cl)cc2)cc1", "note": "(centres undefined)", "inhibition": "-45.3%"},
      {"smiles": "N#Cc1ccc(OCC(=O)Nc2nc(-c3ccccn3)cs2)cc1", "inhibition": "19.1%"},
      {"smiles": "COc1ccc(-c2cc(C(=O)N/N=C/c3cccnc3)c3ccccc3n2)c(OC)c1", "inhibition": "-18%"},
      {"smiles": "COc1ccc(NS(=O)(=O)c2cc(NC(=O)COc3ccccc3F)ccc2OC)cc1", "inhibition": "-13.3%"},
      {"smiles": "CC(CC(=O)N1CCN(c2ccccc2)CC1)c1ccccc1", "note": "(centres undefined)", "inhibition": "-0.5%"},
      {"smiles": "O=C(Cc1ccc(Cl)cc1)NC(=S)Nc1ccccc1O", "inhibition": "-31.1%"},
      {"smiles": "CC(C)CNC(=O)C(=O)Nc1ccc(N(C)C)cc1", "inhibition": "7.37%"},
      {"smiles": "O=c1ccc2c(-c3ccccc3S(=O)(=O)O)c3ccc(O)c(O)c3oc-2c1O", "inhibition": "37.8% (active)"},
      {"smiles": "CNC(=S)NNC(=O)c1oc2nc(-c3ccccc3)cc(-c3ccco3)c2c1N", "inhibition": "51.7% (active)"},
      {"smiles": "O=C(Nc1cc(S(=O)(=O)N2CCOCC2)ccc1Cl)c1cc(=O)c2ccccc2o1", "inhibition": "-4.07%"},
      {"smiles": "CC1=C(C(=O)N2CCOCC2)CC(CC(=O)NCc2cccc3ccccc23)C(=O)N1CCC1=CCCCC1", "note": "(centres undefined)", "inhibition": "-3.43%"},
      {"smiles": "COc1ccc(C(=O)c2oc3ccc(Br)cc3c2NC(C)=O)cc1", "inhibition": "-1.73%"},
      {"smiles": "CCOC(=O)C1CCN(C(=O)c2ccc3c(=O)n4nc(Nc5ccccc5CC)sc4nc3c2)CC1", "inhibition": "-34.2%"},
      {"smiles": "CCOC(=O)C1Nc2ccc(C(F)(F)F)cc2C2C=CCC12", "note": "(centres undefined)", "inhibition": "41.7% (active)"},
      {"smiles": "CC(=O)Nc1ccc(NS(=O)(=O)c2ccc3c(c2)NC(=O)CC(=O)N3)cc1", "inhibition": "6.8%"},
      {"smiles": "O=C(O)c1ccc(N/N=C/c2cn(-c3ccccc3)nc2-c2cccs2)cc1", "inhibition": "-11.3%"},
      {"smiles": "Oc1ccc(-c2nc3ccccc3nc2-c2ccc(O)cc2O)c(O)c1", "inhibition": "-7.06%"},
      {"smiles": "Cc1cc(-c2csc(N)n2)c(C)n1-c1ccccc1", "inhibition": "52.5% (active)"},
      {"smiles": "CC(C)CCOc1ccc(C(=O)Nc2cc(S(=O)(=O)N3CCOCC3)ccc2N2CCOCC2)cc1", "inhibition": "-7.89%"},
      {"smiles": "CC(=O)Oc1cccc(N2C(=O)CC(Nc3ccc(N4CCOCC4)cc3)C2=O)c1", "note": "(centres undefined)", "inhibition": "51.5% (active)"}
    ]}
  ]
}
